Measurements from PubChem BioAssay (EPA / NIEHS).
Inconclusive results are not listed. Calls of active or inactive are those of the source. The calls were made as follows, unless noted: active = hit-call score of the fitted dose curve at least 0.9, where 1 is the maximum; inactive = score below 0.9.

Assays:
[1] = ACEA_ER_80hr: ACEA Biosciences xCELLigence Real-Time Cell Analysis on Estrogen Receptor Agonism for Proliferation (AID 2282667; active = hit-call score of the fitted dose curve at least 0.9, where 1 is the maximum); settings: T47D proliferation, impedance (xCELLigence), 80 h
Outline: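 Estrogen-driven proliferation is captured as electrode impedance in T47D cells 80 h after compound addition. Test articles ran at 8 concentrations, 1:4 dilutions from 100 uM final, in two replicate plates.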

[2] = ATG_CRE_CIS: Attagene CIS-FACTORIAL HepG2 Assay for human cAMP Responsive Element (CRE) binding protein 3 (AID 2282926); settings: HepG2 CRE cis-reporter, Attagene multiplexed mRNA; actives raise or lower the signal
Outline: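 Transfected HepG2 were treated for 24 hours, then RNA was extracted and reporter cDNA amplified with sequence-specific primers. Labelled fragments were separated by capillary electrophoresis, and the CRE signal was fitted bidirectionally with DMSO as baseline.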

[3] = target: CCAAT/enhancer-binding protein beta (Homo sapiens) (UniProt P17676); assay: ATG_C_EBP_CIS: Attagene CIS-FACTORIAL HepG2 Assay for human CCAAT/Enhancer Binding Protein (C/EBP) beta (AID 2282927); settings: HepG2 Attagene cis-factorial transcription factor reporter; actives raise or lower the signal
Outline: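 HepG2, transient MRTU transfection, 24 h treatment. RT-PCR plus CE fluorescence; DMSO negative control, bidirectional fit.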

[4] = ATG_CMV_CIS: Attagene CIS-FACTORIAL HepG2 Assay for human CMV (Internal Marker) (AID 2282928); settings: HepG2 CMV promoter reporter, transcription factor profiling; actives raise or lower the signal;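 also: endpoint acts as a background internal control marker rather than a target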
Outline: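 Cell system: HepG2, transiently transfected multiple reporter units under cis promoters. Exposure: 24 h. Detection: RT-PCR, FAM labeling, HpaI digestion, capillary electrophoresis. Analysis: bidirectional, DMSO baseline.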

[5] = ATG_DR4_LXR_CIS: Attagene CIS-FACTORIAL HepG2 Assay for human Liver X Receptor (LXR), DR4 submotif (AID 2282929); settings: HepG2 Attagene DR4 cis-reporter, mRNA transcription; actives raise or lower the signal
Outline: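 Readout: reporter transcript fluorescence after RT-PCR and capillary electrophoresis, fitted bidirectionally against DMSO controls. Human HepG2 liver cells carried transiently transfected multiplexed reporter constructs; endogenous transcription factor activity measured 24 h post-dosing.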

[6] = target: Aryl hydrocarbon receptor (Homo sapiens) (UniProt P35869); assay: ATG_Ahr_CIS: Attagene CIS-FACTORIAL HepG2 Assay for human Aryl Hydrocarbon Receptor (Ahr) (AID 2282930); settings: HepG2 AhR cis-factorial reporter transcription; actives raise or lower the signal
Outline: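 Endogenous factor activity is tracked through cis-promoter reporter units transfected into HepG2 cells. Transcript levels at 24 h are read by fluorescent RT-PCR and capillary electrophoresis, with activity in either direction scored relative to DMSO.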

[7] = ATG_AP_1_CIS: Attagene CIS-FACTORIAL HepG2 Assay for human Activator Protein 1 (AP-1) (AID 2282931); settings: HepG2 Attagene cis-factorial AP-1 reporter mRNA; actives raise or lower the signal
Outline: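 Reporter transcripts were measured 24 h after dosing by RT-PCR and capillary electrophoresis of fluorescent fragments. Cells: HepG2 carrying transfected cis-regulated reporter constructs reading endogenous factor activity. Gain or loss fitted against DMSO.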

[8] = ATG_AP_2_CIS: Attagene CIS-FACTORIAL HepG2 Assay for human Activator Protein 2 (AP-2) (AID 2282932); settings: HepG2 AP-2 cis-reporter, Attagene transcription factor profiling; actives raise or lower the signal
Outline: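 HepG2 cells transiently transfected with cis-element reporter units and exposed for 24 h. Reporter mRNA measured by RT-PCR, FAM labelling, HpaI digestion and capillary electrophoresis. Changes in either direction fitted relative to DMSO.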

[9] = ATG_BRE_CIS: Attagene CIS-FACTORIAL HepG2 Assay for human Bone Morphogenetic Protein (BMP) Response Element (BRE) (AID 2282933); settings: HepG2 BMP response element reporter, Attagene transcription factor profiling; actives raise or lower the signal
Outline: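 Endogenous transcription factor activity read in transiently transfected HepG2 cells after 24 h chemical exposure. Bidirectional curve fitting against DMSO; readout is reporter transcript level by RT-PCR with capillary electrophoresis of labelled products.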

[10] = target: Transcription factor E2F1 (Homo sapiens) (UniProt Q01094); assay: ATG_E2F_CIS: Attagene CIS-FACTORIAL HepG2 Assay for human E2F Transcription Factor 1 (AID 2282935); settings: HepG2 Attagene cis-reporter, E2F reporter RNA transcripts; actives raise or lower the signal
Outline: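 Endogenous E2F1 activity read through cis-promoter reporter units transfected into HepG2. After 24 h compound treatment, reporter mRNA measured by RT-PCR, HpaI digestion and capillary electrophoresis. Bidirectional fit versus DMSO.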

[11] = ATG_E_Box_CIS: Attagene CIS-FACTORIAL HepG2 Assay for human Enhancer Box (E-box) (AID 2282936); settings: HepG2 E-box cis-reporter transcription, actives raise or lower the signal
Outline: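 HepG2 cells transiently transfected with multiplexed cis-element reporter units, dosed 24 h; reporter mRNA quantified by RT-PCR, 6-FAM labelling, HpaI digestion and capillary electrophoresis. E-box (USF1) signal fitted bidirectionally vs DMSO.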

[12] = ATG_M_61_CIS: Attagene CIS-FACTORIAL HepG2 Assay for M61 Transcription Factor (Internal Marker) (AID 2282937); settings: HepG2 Attagene CIS-FACTORIAL M61 internal marker reporter; actives raise or lower the signal
Outline: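 Readout: fluorescent reporter mRNA fragments resolved by capillary electrophoresis after RT-PCR. Transiently transfected human HepG2 cells carried MRTU constructs reporting endogenous TF activity; 24 h chemical exposure; gain or loss of signal fitted relative to DMSO.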

[13] = ATG_EGR_CIS: Attagene CIS-FACTORIAL HepG2 Assay for human Early Growth Response 1 (EGR1) (AID 2282938); settings: HepG2 Attagene CIS-FACTORIAL EGR reporter mRNA; actives raise or lower the signal
Outline: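 Read-out: fluorescent reporter-mRNA fragments resolved by capillary electrophoresis after RT-PCR, 24 h post-dose in transiently transfected HepG2. Endogenous transcription-factor activity reported via cis-element-regulated reporter units; gain or loss fitted relative to DMSO.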

[14] = ATG_M_19_CIS: Attagene CIS-FACTORIAL HepG2 Assay for M19 Transcription Factor (Internal Marker) (AID 2282939); settings: HepG2 Attagene CIS-FACTORIAL M19 internal marker reporter; actives raise or lower the signal
Outline: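 Internal marker readout, fitted in both directions against DMSO, from HepG2 cells carrying transfected cis-element reporter constructs; RT-PCR and capillary electrophoresis of reporter mRNA after 24 h exposure.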

[15] = ATG_ERE_CIS: Attagene CIS-FACTORIAL HepG2 Assay for Estrogen Response Element (ERE) (AID 2282940); settings: HepG2 ERE cis-reporter, Attagene RNA transcript; actives raise or lower the signal
Outline: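 After 24 h compound treatment, RNA from transfected HepG2 cells was reverse-transcribed, reporter cDNA PCR-amplified, FAM-labelled, HpaI-cut and resolved by capillary electrophoresis. ERE-driven cis reporter transcripts reflect endogenous factors; gain or loss scored against DMSO.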

[16] = ATG_Ets_CIS: Attagene CIS-FACTORIAL HepG2 Assay for human Erythroblast Transformation Specific (ETS) (AID 2282941); settings: HepG2 ETS cis-reporter transcription, actives raise or lower the signal
Outline: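 After transient cis-reporter transfection, HepG2 cells receive test chemical for 24 h. Reporter mRNA levels, measured by RT-PCR and capillary electrophoresis fluorescence, are analysed bidirectionally relative to the DMSO baseline.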

[17] = target: Hepatocyte nuclear factor 3-beta (Homo sapiens) (UniProt Q9Y261); assay: ATG_FoxA2_CIS: Attagene CIS-FACTORIAL HepG2 Assay for human Forkhead box A2 (FOXA2) (AID 2282942); settings: HepG2 cis-reporter transcription factor activity, 24 h; actives raise or lower the signal
Outline: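 Readout: fluorescent reporter transcripts resolved by capillary electrophoresis after RT-PCR. Transiently transfected HepG2, 24 h compound exposure, endogenous TF activity at cis promoter elements. Gain or loss of signal fitted relative to DMSO.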

[18] = ATG_FoxO_CIS: Attagene CIS-FACTORIAL HepG2 Assay for human Forkhead box O (FoxO) (AID 2282943); settings: HepG2 Attagene cis-reporter, FoxO element, mRNA; actives raise or lower the signal
Outline: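 Transfected HepG2 reporter cells exposed to test chemical for 24 h; reporter RNA measured by reverse transcription, PCR and fluorescent capillary electrophoresis; curves fitted for increases and decreases against DMSO.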

[19] = ATG_GATA_CIS: Attagene CIS-FACTORIAL HepG2 Assay for human GATA Binding Protein (AID 2282944); settings: HepG2 GATA cis-element reporter, Attagene multiplex mRNA; actives raise or lower the signal
Outline: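 Reporter transcripts from a GATA cis-regulated unit, among multiplexed reporters in transfected HepG2 cells, were measured by RT-PCR with capillary electrophoresis after 24 h dosing. Induction or loss scored relative to DMSO.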

[20] = target: Retinoic acid receptor alpha (Homo sapiens) (UniProt P10276); assay: ATG_DR5_RAR_CIS: Attagene CIS-FACTORIAL HepG2 Assay for human Retinoic Acid Receptor Alpha (RARE), DR5 submotif (AID 2282934); settings: HepG2 Attagene cis-factorial RARE DR5 reporter, mRNA; actives raise or lower the signal;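 as to AC50: reporter responds to endogenous RAR alpha beta and gamma in HepG2 not RARA alone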
Outline: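 After 24 h of chemical exposure, transiently transfected HepG2 cells were lysed for total RNA; the DR5-regulated reporter transcript was quantified via RT-PCR and capillary electrophoresis, with activity fitted bidirectionally against DMSO.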

Measured: AC50

Chain of Transcription factor E2F1 (Homo sapiens) (Q01094 whole entry, looked up): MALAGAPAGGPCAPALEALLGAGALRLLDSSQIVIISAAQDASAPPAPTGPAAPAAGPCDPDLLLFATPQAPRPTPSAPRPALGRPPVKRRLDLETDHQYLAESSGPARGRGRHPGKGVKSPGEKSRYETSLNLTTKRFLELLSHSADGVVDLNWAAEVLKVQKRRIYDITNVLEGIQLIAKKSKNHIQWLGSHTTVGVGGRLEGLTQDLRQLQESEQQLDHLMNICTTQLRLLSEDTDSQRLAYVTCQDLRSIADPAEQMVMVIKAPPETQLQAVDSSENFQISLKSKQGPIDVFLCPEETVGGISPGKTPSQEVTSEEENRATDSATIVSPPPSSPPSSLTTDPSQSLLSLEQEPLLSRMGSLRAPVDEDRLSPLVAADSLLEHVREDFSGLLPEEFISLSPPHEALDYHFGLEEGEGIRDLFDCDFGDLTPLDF
Chain of Aryl hydrocarbon receptor (Homo sapiens) (P35869 whole entry, looked up): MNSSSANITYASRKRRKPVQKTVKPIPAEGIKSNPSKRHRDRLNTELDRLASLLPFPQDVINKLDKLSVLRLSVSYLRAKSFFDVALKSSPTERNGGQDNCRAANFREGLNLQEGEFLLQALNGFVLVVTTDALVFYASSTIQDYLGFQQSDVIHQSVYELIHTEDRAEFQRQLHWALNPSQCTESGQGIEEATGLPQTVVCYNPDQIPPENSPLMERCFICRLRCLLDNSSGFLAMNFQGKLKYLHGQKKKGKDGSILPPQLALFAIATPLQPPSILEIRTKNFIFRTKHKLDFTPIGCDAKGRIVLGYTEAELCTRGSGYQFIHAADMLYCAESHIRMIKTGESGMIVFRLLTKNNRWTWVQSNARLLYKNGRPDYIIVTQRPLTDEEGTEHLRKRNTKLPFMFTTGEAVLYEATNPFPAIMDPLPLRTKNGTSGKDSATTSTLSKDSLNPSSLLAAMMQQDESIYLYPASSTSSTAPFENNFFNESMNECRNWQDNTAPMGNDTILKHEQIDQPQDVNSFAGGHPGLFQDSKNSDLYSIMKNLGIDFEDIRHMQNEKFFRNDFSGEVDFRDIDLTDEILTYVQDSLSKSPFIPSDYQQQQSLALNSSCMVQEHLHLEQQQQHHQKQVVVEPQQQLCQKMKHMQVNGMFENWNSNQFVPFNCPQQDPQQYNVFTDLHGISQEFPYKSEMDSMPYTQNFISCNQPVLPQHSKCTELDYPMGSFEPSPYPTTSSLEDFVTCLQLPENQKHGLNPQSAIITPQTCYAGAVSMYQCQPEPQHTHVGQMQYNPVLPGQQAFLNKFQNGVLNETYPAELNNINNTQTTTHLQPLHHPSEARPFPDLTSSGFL
Chain of CCAAT/enhancer-binding protein beta (Homo sapiens) (P17676 whole entry, looked up): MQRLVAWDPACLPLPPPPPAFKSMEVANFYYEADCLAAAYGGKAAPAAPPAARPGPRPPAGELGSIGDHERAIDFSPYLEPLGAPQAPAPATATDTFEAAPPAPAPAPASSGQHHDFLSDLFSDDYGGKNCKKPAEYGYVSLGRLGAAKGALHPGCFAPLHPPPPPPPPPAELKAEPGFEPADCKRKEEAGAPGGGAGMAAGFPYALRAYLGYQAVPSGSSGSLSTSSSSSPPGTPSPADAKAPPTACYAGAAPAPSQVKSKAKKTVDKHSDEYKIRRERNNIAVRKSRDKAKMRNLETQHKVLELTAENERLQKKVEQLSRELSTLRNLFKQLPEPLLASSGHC
Chain of Retinoic acid receptor alpha (Homo sapiens) (P10276 whole entry, looked up): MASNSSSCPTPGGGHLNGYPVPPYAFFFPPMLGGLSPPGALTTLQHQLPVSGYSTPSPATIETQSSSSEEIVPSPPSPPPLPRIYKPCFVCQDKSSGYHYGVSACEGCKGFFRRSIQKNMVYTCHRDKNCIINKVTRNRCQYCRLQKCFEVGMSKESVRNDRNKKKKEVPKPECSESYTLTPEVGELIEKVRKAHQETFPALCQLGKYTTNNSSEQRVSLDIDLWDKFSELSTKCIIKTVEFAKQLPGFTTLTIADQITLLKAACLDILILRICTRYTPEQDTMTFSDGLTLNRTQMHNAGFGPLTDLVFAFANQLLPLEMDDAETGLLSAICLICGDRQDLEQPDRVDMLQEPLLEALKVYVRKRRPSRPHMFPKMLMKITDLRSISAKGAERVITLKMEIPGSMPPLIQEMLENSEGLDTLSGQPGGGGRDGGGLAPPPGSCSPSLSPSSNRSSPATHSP
Chain of Hepatocyte nuclear factor 3-beta (Homo sapiens) (Q9Y261 whole entry, looked up): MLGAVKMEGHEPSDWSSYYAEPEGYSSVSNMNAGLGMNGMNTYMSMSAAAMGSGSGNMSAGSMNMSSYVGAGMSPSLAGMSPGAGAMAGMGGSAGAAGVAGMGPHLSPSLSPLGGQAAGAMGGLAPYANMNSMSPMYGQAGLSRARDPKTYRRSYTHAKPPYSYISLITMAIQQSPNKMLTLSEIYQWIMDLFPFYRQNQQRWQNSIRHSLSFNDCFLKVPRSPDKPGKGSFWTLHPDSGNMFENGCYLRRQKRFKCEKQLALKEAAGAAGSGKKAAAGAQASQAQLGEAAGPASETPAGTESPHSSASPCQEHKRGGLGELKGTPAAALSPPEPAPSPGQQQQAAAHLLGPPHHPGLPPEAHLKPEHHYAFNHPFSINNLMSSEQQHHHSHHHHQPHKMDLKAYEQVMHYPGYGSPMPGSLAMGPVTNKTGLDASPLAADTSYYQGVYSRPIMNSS

O=c1cccc[nH]1
not listed: [20]
inactive: all other assays above

Cc1ccc2c(c1)OCC(=O)CO2
not listed: [17]
inactive: all other assays above

CCCC(=O)OCC(COC(=O)CCC)OC(=O)CCC
active: [4] 69.3 µM | [9] 57.5 µM | [20] 37.5 µM
not listed: [7]
inactive: all other assays above
